Data on eleven molecules can be found in PubChem BioAssay (NCI).

Structures are written as SMILES. The panel holds about 83,000 compounds, 20% with a hit somewhere; the sample as a whole holds those more often.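 96-well plates, one dose, 48 hours. Percent growth reported; active if below 10.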 Values without a mark were called inactive. Activity calls are given as the source filed them.

Test systems include NCI-H226 lung; NCI-H322M lung; HOP-62 NSCLC; NCI-H460 lung; HOP-92 NSCLC; NCI-H522 lung; A549/ATCC NSCLC; 786-0 renal; COLO 205 colon; DU-145 prostate; K-562 leukemia; MALME-3M melanoma; MDA-MB-231 breast; SF-268 CNS; SF-295 CNS; SF-539 CNS; UACC-257 melanoma; M14 melanoma; RXF 393 renal.
What all share (assay): NCI-60 one-dose screen, 48 h (100 = growth as untreated, 0 = no growth, -100 = all killed)
Common to all, as to details: 10 µM unless noted

Regarding `C=CCSc1n[nH]c(-c2cccs2)n1`, the growth in the experiment with NCI-H226 lung was 99.4%; with NCI-H322M lung, 110%; in the experiment with HOP-62 NSCLC, 94.3%; in the experiment with NCI-H460 lung it was 107%; with HOP-92 NSCLC, 94.7%; with NCI-H522 lung, 92%. Besides, the growth in the experiment on A549/ATCC NSCLC was 98.8%; with 786-0 renal it was 95.9%; with COLO 205 colon, 137%; with DU-145 prostate, 121%; in the experiment with K-562 leukemia, 85.6%; with MALME-3M melanoma, 110%. In addition, the growth in the experiment with MDA-MB-231 breast is 121%; with SF-268 CNS it was 111%; with SF-295 CNS, 106%; in the experiment with SF-539 CNS, 98.3%; with UACC-257 melanoma, 76.4%; with M14 melanoma it was 104%.
On to `C=C[C@@H]1C[C@H](O)Cc2c(C)cc(C)cc2N1`, for which the growth is 104% in the experiment on NCI-H226 lung; 117% in the experiment with NCI-H322M lung; 91.5% with HOP-62 NSCLC; 102% in the experiment on NCI-H460 lung; 75.1% in the experiment with HOP-92 NSCLC; 101% with NCI-H522 lung. The growth in the experiment with A549/ATCC NSCLC was 98.3%; with 786-0 renal, 98.8%; with COLO 205 colon, 106%; in the experiment with DU-145 prostate it was 102%; with K-562 leukemia, 92%; with MALME-3M melanoma, 103%. The growth is 101% in the experiment on MDA-MB-231 breast; 108% with RXF 393 renal; 97.5% in the experiment on SF-268 CNS; 91.9% with SF-295 CNS; 92.3% with SF-539 CNS; 97.6% with UACC-257 melanoma. For the same molecule, the growth in the experiment on M14 melanoma is 98.9%.
In the case of `NC1=NC(SCc2ccccc2CCl)c2ncn(Cc3ccccc3CCl)c2N1` (stereo unspecified), the growth in the experiment with NCI-H226 lung was 60.2%; in the experiment with NCI-H322M lung, 80.8%; in the experiment with HOP-62 NSCLC, 74.5%; in the experiment with HOP-92 NSCLC, 24%; with NCI-H522 lung, -92% (active); in the experiment with A549/ATCC NSCLC, 80.3%. For the same molecule, the growth is 64.2% in the experiment with 786-0 renal; 43.9% with COLO 205 colon; 64% with DU-145 prostate; 21.9% in the experiment with K-562 leukemia; 19.4% with MALME-3M melanoma; 47.5% in the experiment with MDA-MB-231 breast. Further, the growth in the experiment on RXF 393 renal was -4.55% (active); with SF-268 CNS, 54.9%; in the experiment on SF-295 CNS, 101%; in the experiment on SF-539 CNS, 69.4%; with UACC-257 melanoma, 42.5%; in the experiment on M14 melanoma, 40%.
As to `CC(C)(C)n1cc(-c2ccnc(NCCCNS(=O)(=O)c3cccc(F)c3)c2)c(-c2cccc(O)c2)n1`, the growth is 60.9% in the experiment on NCI-H226 lung; 58.6% with NCI-H322M lung; 73.8% in the experiment with HOP-62 NSCLC; 19.6% in the experiment with NCI-H460 lung; 47.6% in the experiment on NCI-H522 lung; 42.5% in the experiment with A549/ATCC NSCLC. Also, the growth in the experiment on 786-0 renal is 29.5%; in the experiment with COLO 205 colon it was 8.99% (active); in the experiment with DU-145 prostate it was 66%; with K-562 leukemia it was 2.9% (active); with MALME-3M melanoma, 50.3%; in the experiment with MDA-MB-231 breast, 37.3%. In addition, the growth is 46.5% in the experiment on RXF 393 renal; 54% in the experiment on SF-268 CNS; 31.6% with SF-295 CNS; 39.3% with SF-539 CNS; 52.9% with UACC-257 melanoma; 34.9% in the experiment on M14 melanoma.
In the case of `CN(C)CCCC(C#N)c1ccccc1` (stereo unspecified), the growth in the experiment with NCI-H226 lung was 107%; with NCI-H322M lung, 115%; in the experiment with HOP-62 NSCLC it was 103%; in the experiment with HOP-92 NSCLC, 105%; with NCI-H522 lung it was 119%; with A549/ATCC NSCLC it was 105%. Besides, the growth was 97.9% with 786-0 renal; 119% in the experiment on COLO 205 colon; 122% in the experiment on DU-145 prostate; 99.1% with K-562 leukemia; 131% in the experiment with MALME-3M melanoma; 112% in the experiment with MDA-MB-231 breast. Besides, the growth with RXF 393 renal was 115%; with SF-268 CNS it was 114%; in the experiment with SF-295 CNS it was 110%; in the experiment with UACC-257 melanoma, 104%; with M14 melanoma it was 104%.
For the molecule `CN(CCCCN(C[C@H]1Cc2ncccc2CN1)[C@H]1CCCc2cccnc21)C1CCC(F)(F)CC1`, the growth is 78.4% in the experiment with NCI-H226 lung; 95.5% in the experiment with NCI-H322M lung; 68.2% with HOP-62 NSCLC; 99.5% in the experiment on NCI-H460 lung; 70.5% in the experiment with HOP-92 NSCLC; 89.6% in the experiment on NCI-H522 lung. Also, the growth was 84% in the experiment with A549/ATCC NSCLC; 82.5% in the experiment with 786-0 renal; 87.8% in the experiment with COLO 205 colon; 97.9% with DU-145 prostate; 72.3% in the experiment with K-562 leukemia; 153% in the experiment on MALME-3M melanoma. Besides, the growth with MDA-MB-231 breast was 65.7%; with RXF 393 renal it was 89.9%; in the experiment on SF-268 CNS, 87.8%; in the experiment on SF-295 CNS it was 96.5%; with SF-539 CNS it was 99.2%; in the experiment on UACC-257 melanoma it was 89.2%. Also, in the experiment on M14 melanoma, the growth is 101%.
As for `CN(CCCCCl)P(=O)(OCc1ccc([N+](=O)[O-])o1)C(F)(F)C[C@H](NC(=O)CNC(=O)c1ccc(N=[N+]=[N-])cc1)C(=O)NCCc1ccc(O)cc1` (stereo partly specified), the growth is 105% in the experiment on NCI-H226 lung; 93.8% in the experiment on NCI-H322M lung; 118% with HOP-62 NSCLC; 105% in the experiment on NCI-H460 lung; 108% in the experiment on HOP-92 NSCLC; -66.9% (active) with NCI-H522 lung. Further, the growth in the experiment on A549/ATCC NSCLC is 99%; in the experiment on 786-0 renal, 109%; in the experiment on COLO 205 colon, 36.9%; in the experiment with DU-145 prostate, 117%; in the experiment with K-562 leukemia it was 40.4%; in the experiment on MALME-3M melanoma, 79.6%. For the same molecule, the growth in the experiment on MDA-MB-231 breast is 108%; in the experiment on RXF 393 renal, 47.6%; in the experiment on SF-268 CNS it was 98.1%; in the experiment on SF-295 CNS, 101%; with SF-539 CNS it was 104%; in the experiment with UACC-257 melanoma it was 104%. The growth in the experiment with M14 melanoma is 90%.
For `COc1ccc(CNCCCN2C(=O)c3ccc4c5c(ccc(c35)C2=O)C(=O)N(CCCNCCCCNCCCN)C4=O)c(OC)c1OC`, the growth in the experiment with NCI-H226 lung is 23.8%; in the experiment on NCI-H322M lung, 30.4%; with HOP-62 NSCLC, 19.3%; in the experiment with NCI-H460 lung it was 19.6%; in the experiment on HOP-92 NSCLC, 51.7%; with NCI-H522 lung it was 1.57% (active). Further, the growth is 25.3% in the experiment with A549/ATCC NSCLC; 22.4% in the experiment with 786-0 renal; -86.1% (active) in the experiment with COLO 205 colon; 36.9% in the experiment with DU-145 prostate; 6.82% (active) in the experiment on K-562 leukemia; -72.5% (active) with MALME-3M melanoma. Besides, the growth is 28% in the experiment on MDA-MB-231 breast; 7.45% (active) in the experiment with RXF 393 renal; 17% in the experiment on SF-268 CNS; 31.4% in the experiment on SF-295 CNS; 1.73% (active) in the experiment with SF-539 CNS; -83.3% (active) with UACC-257 melanoma. For the same molecule, in the experiment on M14 melanoma, the growth was 5.46% (active).
`NNc1cccc(/C=C/c2ccccc2)cc1=O`: the growth was 83% in the experiment with NCI-H226 lung; 71.1% in the experiment with NCI-H322M lung; 71.1% in the experiment with HOP-62 NSCLC; 27.5% in the experiment with NCI-H460 lung; 59.8% in the experiment with HOP-92 NSCLC; 64.6% in the experiment on A549/ATCC NSCLC. Also, the growth in the experiment with 786-0 renal was 69.1%; in the experiment with COLO 205 colon, 70.6%; in the experiment on DU-145 prostate it was 68.2%; in the experiment on K-562 leukemia, 45.5%; in the experiment on MALME-3M melanoma it was 103%; in the experiment on MDA-MB-231 breast it was 58.1%. The growth is 91.9% in the experiment with RXF 393 renal; 57.6% in the experiment on SF-268 CNS; 62.4% in the experiment with SF-539 CNS; 95.3% with UACC-257 melanoma; 61.4% in the experiment on M14 melanoma.
In the case of `COc1ccc(C(=O)NC(=O)Nc2cc3c(cc2F)/C(=C/c2[nH]c(C)c(CCC(=O)O)c2C)C(=O)N3)c(F)c1`, the growth in the experiment with NCI-H226 lung was 53.3%; in the experiment on NCI-H322M lung, 63.9%; with HOP-62 NSCLC it was 25.8%; with NCI-H460 lung, 28.6%; in the experiment with HOP-92 NSCLC, -0.4% (active); with NCI-H522 lung, 48.6%. Further, the growth is 13.5% in the experiment on A549/ATCC NSCLC; 39% in the experiment with 786-0 renal; 67.4% in the experiment with COLO 205 colon; 45.9% in the experiment with DU-145 prostate; 45.8% with K-562 leukemia; 49.9% in the experiment on MALME-3M melanoma. The growth in the experiment with MDA-MB-231 breast is 61.5%; with RXF 393 renal, 33.5%; in the experiment with SF-268 CNS, 32.3%; in the experiment on SF-295 CNS, 21.3%; in the experiment with SF-539 CNS, 15.4%; in the experiment with UACC-257 melanoma it was 20.1%. For the same molecule, the growth with M14 melanoma was 44.2%.
Take `O=S(=O)(NCCNc1nccc(-c2c(-c3ccc(F)cc3)nc3sccn23)n1)c1ccc(F)cc1`: the growth was 72.8% in the experiment with NCI-H226 lung; 77.4% in the experiment with NCI-H322M lung; 84.4% with HOP-62 NSCLC; 48.6% with NCI-H460 lung; 82.7% with HOP-92 NSCLC; 89.6% with NCI-H522 lung. Moreover, the growth in the experiment with A549/ATCC NSCLC is 49.3%; in the experiment with 786-0 renal, 73.7%; in the experiment with COLO 205 colon, 58.8%; in the experiment on DU-145 prostate it was 75.9%; in the experiment on K-562 leukemia it was 56.7%; in the experiment on MALME-3M melanoma it was 76.8%. Besides, the growth with MDA-MB-231 breast is 78.4%; in the experiment on RXF 393 renal, 70%; in the experiment on SF-268 CNS it was 79.2%; in the experiment with SF-539 CNS it was 102%; in the experiment with UACC-257 melanoma it was 102%; with M14 melanoma, 73.7%.
